# From PubChem BioAssay
# For some assays here: Entries with a potency or affinity are not part of this list. Calls of active or inactive are those of the source. Unless noted, the rule behind the calls is not given here.
# Tested on: not listed separately
# Assay: inhibition of 3D7 malaria parasite growth – strain 3D7 (AID 2306);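 note: 0% = DMSO wells and 100% = chloroquine plus artemisinin control wells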
# Conditions: P. falciparum 3D7 erythrocytic growth, LDH absorbance, 72 h; at 2 µM; stronger effect = higher value
row,Structure (SMILES),growth inhibition
1,COc1ccc(-c2ccc(CNC3Cc4ccccc4C3)cc2)cc1S(=O)(=O)NCCN1CCCC1,100% (active)
2,N#Cc1ccc2c(c1)CCN(CCC1CCC(Nc3ncnc4ccccc34)CC1)C2 (stereo not drawn),101% (active)
3,Cc1[nH]c(C)c(-c2ccc(-c3ccc(Cl)cc3)nc2)c(=O)c1Cl,95% (active)

# Molecular target: Calcium-dependent protein kinase 1 (Plasmodium falciparum (isolate 3D7)) (UniProt P62344)
# Sequence (P62344 whole entry, looked up): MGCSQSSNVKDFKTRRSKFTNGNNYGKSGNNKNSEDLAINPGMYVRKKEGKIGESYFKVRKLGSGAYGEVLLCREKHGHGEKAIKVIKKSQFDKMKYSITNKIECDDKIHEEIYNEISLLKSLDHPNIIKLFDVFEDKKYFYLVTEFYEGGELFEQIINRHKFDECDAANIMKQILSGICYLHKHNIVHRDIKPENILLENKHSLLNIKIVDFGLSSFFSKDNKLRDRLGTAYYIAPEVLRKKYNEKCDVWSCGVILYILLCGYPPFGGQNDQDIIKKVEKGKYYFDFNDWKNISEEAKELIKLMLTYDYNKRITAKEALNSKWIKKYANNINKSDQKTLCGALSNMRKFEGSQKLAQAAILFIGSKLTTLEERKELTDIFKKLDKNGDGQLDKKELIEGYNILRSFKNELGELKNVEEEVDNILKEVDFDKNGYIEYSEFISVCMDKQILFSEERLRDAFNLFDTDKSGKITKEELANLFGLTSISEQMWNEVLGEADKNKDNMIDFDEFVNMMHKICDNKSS
# Assay: PfCDPK1 kinase inhibitors, biochemical, TCAMS library (AID 1159585; cut-off not given, nearly all actives have IC50 up to about 0.98 µM;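 note: inhibitors leave more ATP so luminescence rises with inhibition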)
# Conditions: recombinant PfCDPK1, Kinase-Glo ATP depletion luminescence
row,Structure (SMILES),outcome
1,CNc1ccc(CNCc2cccc(-c3ccc(-c4nc5c(C)cccc5[nH]4)cc3)c2)cc1,inactive
2,COc1ccc(C2C(C(=O)Nc3cc(C)ccc3OC)c3ccccc3C(=O)N2C)cc1 (stereo not drawn),inactive
3,N#Cc1ccccc1Sc1ccccc1C(=O)Nc1ccc2ccccc2n1,inactive
4,COc1ccc2nccc([C@@H](O)CN3CCC(NC(=O)c4ccc(Cl)c([N+](=O)[O-])c4)CC3)c2c1,inactive
5,O=C(Nc1cccc(-c2cccc(-c3nc4ccc(C(F)(F)F)cc4[nH]3)c2)c1)c1ccncc1,inactive
6,O=C(Nc1ccccc1)c1nn(CCCN2CCC(N3CCCC3)CC2)cc1-c1ccc(Cl)c(Cl)c1,inactive
7,CC(=O)NC(c1cccs1)c1cc(Cl)c2cccnc2c1O (stereo not drawn),inactive
8,COc1cc(NC(=O)N2CCc3ccc(OCCN4CCCCC4)cc32)cc(C(F)(F)F)c1,inactive
9,Cc1cc(N[C@@H](Cc2ccccc2)C(=O)NCCOc2ccccc2)nc(NCCOc2ccccc2)n1,inactive
10,Cc1nc(-c2ccc(-c3ccc(NC(=O)c4coc5ccc(N6C[C@@H](C)N(C)[C@@H](C)C6)cc45)cc3)c(C)c2)no1,inactive
11,N#Cc1ccc2c(c1)CCN(CCC1CCC(NC(=O)/C=C/c3cc(Br)cs3)CC1)CC2 (stereo not drawn),inactive
12,CN1CCN(c2ccnc3ccc(NC(=O)Nc4ccccc4Br)cc23)CC1,inactive
13,Cc1nc2ccc3ccc(CNc4ccc5c(c4)CN([C@H](CCC(=O)O)C(=O)O)C5=O)cc3c2c(=O)[nH]1,inactive
14,CCCC(=O)NC(c1ccc(C(C)C)cc1)c1ccc2cccnc2c1O (stereo not drawn),inactive
15,COc1ccc2nccc([C@@H](O)CN3CCC(NCCOc4cccc(F)c4F)CC3)c2c1,inactive
16,Cc1cc(N[C@@H](CC(C)C)C(=O)NCc2cccc(F)c2)nc(NCCc2ccc(F)cc2)n1,inactive
17,COCCn1c(-c2nc(-c3ccc(F)cc3)cnc2N)nc2ccccc21,inactive
18,C=CCc1cc(Br)ccc1OCCCON1C(N)=NC(N)=NC1(C)C,inactive
19,O=C(Nc1ccnc2ccccc12)NC1CCN(Cc2ccccc2)CC1,inactive
20,O=C(/C=C/c1ccc(Cl)c(Cl)c1)NC1CCC(CN2CCC(c3coc4ccccc34)CC2)CC1 (stereo not drawn),inactive

row,Structure (SMILES),outcome
1,Oc1cccc(Nc2nc(NCc3ccco3)c3ccccc3n2)c1,inactive
2,CN(C)C(=NCCCCCCN=C(/N=C(/N)Nc1ccc(Cl)cc1)N(C)C)/N=C(/N)Nc1ccc(Cl)cc1,inactive
3,CC1CCC2(CC1)N=C(N)N=C(N)N2OCc1ccc(Br)c2ccccc12 (stereo not drawn),inactive
4,O=S(=O)(NCCN1CCCC1)c1cccc(-c2cccc(CNCc3ccc(F)cc3)c2)c1,inactive
5,COc1ccc2nccc([C@@H](O)CN3CCC(NC(=O)/C=C/c4ccc(Cl)c(C(F)(F)F)c4)CC3)c2c1,inactive
6,Clc1ccc2c(N3CCCNCC3)ccnc2c1,inactive
7,c1ccc(Cn2nnnc2-c2cccc(Nc3ccnc4cc(-c5nccs5)ccc34)c2)cc1,inactive
8,CC(C)Oc1cc2c(cc1NS(=O)(=O)c1ccc(-c3cccs3)cc1)CCN(C)CC2,inactive
9,Cc1cc([N+](=O)[O-])ccc1N1CCN(CCCCNC(=O)c2ccc(NC(=O)c3ccc(Cl)cc3)cc2)CC1,inactive
10,CC1CCC(NCc2c(O)ccc3ccccc23)CC1 (stereo not drawn),inactive
11,CCNc1cc(C(=O)N[C@@H](Cc2cc(F)cc(F)c2)[C@H](O)CNCc2cccc(C(F)(F)F)c2)cc(N2CCCCS2(=O)=O)c1,inactive
12,CCc1ccc(NC(=O)c2cccc(CN3CCCN(CC4CCCCC4)CC3)c2)cc1,inactive
13,CC1(C)N=C(NC(=O)Nc2ccc([N+](=O)[O-])cc2)N=C(N)N1OCc1cccc2ccccc12,inactive
14,O=C(Nc1ccc(Cl)cc1)NC1CCN(CCCCCNC(=O)[C@@H]2C[C@H]2c2ccc(Cl)c(Cl)c2)CC1,inactive
15,O=C(NC1CCCCCC1)C1CCCN(C(=O)c2ccc(O)c(-c3ccc(Cl)c(Cl)c3)c2)C1 (stereo not drawn),inactive
16,O=C(Nc1ccc2c(c1)CCC2)c1nc(N2CCN(c3ccncc3)CC2)ccc1Cl,inactive
17,CCNc1cc(C(=O)N[C@@H](Cc2ccccc2)[C@H](O)CNC2(Cc3cccc(Cl)c3)CCC2)cc(N2CCCCS2(=O)=O)c1,inactive
18,COc1ccc(-c2ccc(CNC3Cc4ccccc4C3)cc2)cc1S(=O)(=O)NCCN1CCCC1,inactive
19,N#Cc1ccc2c(c1)CCN(CCC1CCC(Nc3ncnc4ccccc34)CC1)C2 (stereo not drawn),inactive
20,Cc1[nH]c(C)c(-c2ccc(-c3ccc(Cl)cc3)nc2)c(=O)c1Cl,inactive

# Molecular target: Plasmodium falciparum protein kinase 6 (PK6, PF3D7_1337100) (UniProt Q8IDW1)
# Sequence (Q8IDW1 1-305): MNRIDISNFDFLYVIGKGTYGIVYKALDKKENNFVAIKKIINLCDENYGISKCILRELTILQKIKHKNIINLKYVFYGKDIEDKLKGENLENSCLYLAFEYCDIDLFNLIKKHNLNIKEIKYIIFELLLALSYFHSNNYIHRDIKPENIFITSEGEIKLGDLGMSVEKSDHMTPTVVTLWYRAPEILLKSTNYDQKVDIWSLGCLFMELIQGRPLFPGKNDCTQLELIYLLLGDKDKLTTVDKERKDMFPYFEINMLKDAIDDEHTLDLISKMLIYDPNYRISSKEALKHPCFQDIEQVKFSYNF
# Assay: PfPK6 kinase inhibitors, biochemical, TCAMS library (AID 1159586)
# Conditions: recombinant PfPK6, Kinase-Glo ATP depletion luminescence
row,Structure (SMILES),outcome
1,CNc1ccc(CNCc2cccc(-c3ccc(-c4nc5c(C)cccc5[nH]4)cc3)c2)cc1,inactive
2,COc1ccc(C2C(C(=O)Nc3cc(C)ccc3OC)c3ccccc3C(=O)N2C)cc1 (stereo not drawn),inactive
3,N#Cc1ccccc1Sc1ccccc1C(=O)Nc1ccc2ccccc2n1,inactive
4,COc1ccc2nccc([C@@H](O)CN3CCC(NC(=O)c4ccc(Cl)c([N+](=O)[O-])c4)CC3)c2c1,inactive
5,O=C(Nc1cccc(-c2cccc(-c3nc4ccc(C(F)(F)F)cc4[nH]3)c2)c1)c1ccncc1,inactive
6,O=C(Nc1ccccc1)c1nn(CCCN2CCC(N3CCCC3)CC2)cc1-c1ccc(Cl)c(Cl)c1,inactive
7,CC(=O)NC(c1cccs1)c1cc(Cl)c2cccnc2c1O (stereo not drawn),inactive
8,COc1cc(NC(=O)N2CCc3ccc(OCCN4CCCCC4)cc32)cc(C(F)(F)F)c1,inactive
9,Cc1cc(N[C@@H](Cc2ccccc2)C(=O)NCCOc2ccccc2)nc(NCCOc2ccccc2)n1,inactive
10,Cc1nc(-c2ccc(-c3ccc(NC(=O)c4coc5ccc(N6C[C@@H](C)N(C)[C@@H](C)C6)cc45)cc3)c(C)c2)no1,inactive
11,N#Cc1ccc2c(c1)CCN(CCC1CCC(NC(=O)/C=C/c3cc(Br)cs3)CC1)CC2 (stereo not drawn),inactive
12,CN1CCN(c2ccnc3ccc(NC(=O)Nc4ccccc4Br)cc23)CC1,inactive
13,Cc1nc2ccc3ccc(CNc4ccc5c(c4)CN([C@H](CCC(=O)O)C(=O)O)C5=O)cc3c2c(=O)[nH]1,inactive
14,CCCC(=O)NC(c1ccc(C(C)C)cc1)c1ccc2cccnc2c1O (stereo not drawn),inactive
15,COc1ccc2nccc([C@@H](O)CN3CCC(NCCOc4cccc(F)c4F)CC3)c2c1,inactive
16,Cc1cc(N[C@@H](CC(C)C)C(=O)NCc2cccc(F)c2)nc(NCCc2ccc(F)cc2)n1,inactive
17,COCCn1c(-c2nc(-c3ccc(F)cc3)cnc2N)nc2ccccc21,inactive
18,C=CCc1cc(Br)ccc1OCCCON1C(N)=NC(N)=NC1(C)C,inactive
19,O=C(Nc1ccnc2ccccc12)NC1CCN(Cc2ccccc2)CC1,inactive
20,O=C(/C=C/c1ccc(Cl)c(Cl)c1)NC1CCC(CN2CCC(c3coc4ccccc34)CC2)CC1 (stereo not drawn),inactive

row,Structure (SMILES),outcome
1,Oc1cccc(Nc2nc(NCc3ccco3)c3ccccc3n2)c1,inactive
2,CN(C)C(=NCCCCCCN=C(/N=C(/N)Nc1ccc(Cl)cc1)N(C)C)/N=C(/N)Nc1ccc(Cl)cc1,inactive
3,CC1CCC2(CC1)N=C(N)N=C(N)N2OCc1ccc(Br)c2ccccc12 (stereo not drawn),inactive
4,O=S(=O)(NCCN1CCCC1)c1cccc(-c2cccc(CNCc3ccc(F)cc3)c2)c1,inactive
5,COc1ccc2nccc([C@@H](O)CN3CCC(NC(=O)/C=C/c4ccc(Cl)c(C(F)(F)F)c4)CC3)c2c1,inactive
6,Clc1ccc2c(N3CCCNCC3)ccnc2c1,inactive
7,c1ccc(Cn2nnnc2-c2cccc(Nc3ccnc4cc(-c5nccs5)ccc34)c2)cc1,inactive
8,CC(C)Oc1cc2c(cc1NS(=O)(=O)c1ccc(-c3cccs3)cc1)CCN(C)CC2,inactive
9,Cc1cc([N+](=O)[O-])ccc1N1CCN(CCCCNC(=O)c2ccc(NC(=O)c3ccc(Cl)cc3)cc2)CC1,inactive
10,CC1CCC(NCc2c(O)ccc3ccccc23)CC1 (stereo not drawn),inactive
11,CCNc1cc(C(=O)N[C@@H](Cc2cc(F)cc(F)c2)[C@H](O)CNCc2cccc(C(F)(F)F)c2)cc(N2CCCCS2(=O)=O)c1,inactive
12,CCc1ccc(NC(=O)c2cccc(CN3CCCN(CC4CCCCC4)CC3)c2)cc1,inactive
13,CC1(C)N=C(NC(=O)Nc2ccc([N+](=O)[O-])cc2)N=C(N)N1OCc1cccc2ccccc12,inactive
14,O=C(Nc1ccc(Cl)cc1)NC1CCN(CCCCCNC(=O)[C@@H]2C[C@H]2c2ccc(Cl)c(Cl)c2)CC1,inactive
15,O=C(NC1CCCCCC1)C1CCCN(C(=O)c2ccc(O)c(-c3ccc(Cl)c(Cl)c3)c2)C1 (stereo not drawn),inactive
16,O=C(Nc1ccc2c(c1)CCC2)c1nc(N2CCN(c3ccncc3)CC2)ccc1Cl,inactive
17,CCNc1cc(C(=O)N[C@@H](Cc2ccccc2)[C@H](O)CNC2(Cc3cccc(Cl)c3)CCC2)cc(N2CCCCS2(=O)=O)c1,inactive
18,COc1ccc(-c2ccc(CNC3Cc4ccccc4C3)cc2)cc1S(=O)(=O)NCCN1CCCC1,inactive
19,N#Cc1ccc2c(c1)CCN(CCC1CCC(Nc3ncnc4ccccc34)CC1)C2 (stereo not drawn),inactive
20,Cc1[nH]c(C)c(-c2ccc(-c3ccc(Cl)cc3)nc2)c(=O)c1Cl,inactive
